From publication PMC5540273 (PLoS ONE, 2017)

Columns and labels:
Conditions in all cases: concentration: 1 μM, replicates: in singlicate; n = 1
[1] = test system: EPHA2
[2] = test system: EPHA3
[3] = test system: EPHA4
[4] = test system: EPHA5
[5] = test system: EPHA6
[6] = test system: EPHA7
[7] = test system: EPHA8
[8] = test system: EPHB1
[9] = test system: EPHB2
[10] = test system: EPHB3
[11] = test system: EPHB4
[12] = test system: EPHB6
[13] = test system: ERBB2
[14] = test system: ERBB3
[15] = test system: ERBB4
[16] = test system: T1, ERK1
T1 construct: gene MAPK3

[17] = test system: T2, ERK2
T2 construct: gene MAPK1

[18] = test system: T3, ERK3
T3 construct: gene MAPK6

[19] = test system: T4, ERK4
T4 construct: gene MAPK4

[20] = test system: T5, ERK5
T5 construct: gene MAPK7
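Note: KINOMEscan kinase panel screen.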

CCn1c(-c2c(N)noc2C)nc2cnccc21 [SB-737856]
%Inh [1]: 15%
%Inh [2]: 0%
%Inh [3]: 29%
%Inh [4]: 7%
%Inh [5]: 21%
%Inh [6]: 14%
%Inh [7]: 33%
%Inh [8]: 12%
%Inh [9]: 0%
%Inh [10]: 26%
%Inh [11]: 54%
%Inh [12]: 0%
%Inh [13]: 31%
%Inh [14]: 0%
%Inh [15]: 0%
%Inh [16]: 0%
%Inh [17]: 9%
%Inh [18]: 100%
%Inh [19]: 16%
%Inh [20]: 0%

Cc1ccc(NC(=O)Nc2ccc(Cl)cc2)cc1-c1ccc(C(=O)Nc2ccncc2)cc1 [GSK1398472]
%Inh [1]: 43%
%Inh [2]: 0%
%Inh [3]: 41%
%Inh [4]: 2%
%Inh [5]: 36%
%Inh [6]: 7%
%Inh [7]: 34%
%Inh [8]: 16%
%Inh [9]: 11%
%Inh [10]: 25%
%Inh [11]: 23%
%Inh [12]: 2%
%Inh [13]: 25%
%Inh [14]: 0%
%Inh [15]: 0%
%Inh [16]: 0%
%Inh [17]: 0%
%Inh [18]: 15%
%Inh [19]: 3%
%Inh [20]: 0%

CNc1cc(-c2ccc3c(N)n[nH]c3c2)nc(N)n1 [GSK2224810]
%Inh [1]: 0%
%Inh [2]: 27%
%Inh [3]: 0%
%Inh [4]: 0%
%Inh [5]: 0%
%Inh [6]: 0%
%Inh [7]: 0%
%Inh [8]: 23%
%Inh [9]: 0%
%Inh [10]: 4%
%Inh [11]: 19%
%Inh [12]: 0%
%Inh [13]: 32%
%Inh [14]: 0%
%Inh [15]: 0%
%Inh [16]: 0%
%Inh [17]: 0%
%Inh [18]: 3%
%Inh [19]: 7%
%Inh [20]: 0%

NS(=O)(=O)c1cccc(N/C=C2\C(=O)Nc3ccc(S(=O)(=O)Cc4c(Cl)cccc4Cl)cc32)c1 [GSK398099]
%Inh [1]: 0%
%Inh [2]: 12%
%Inh [3]: 12%
%Inh [4]: 0%
%Inh [5]: 3%
%Inh [6]: 8%
%Inh [7]: 31%
%Inh [8]: 17%
%Inh [9]: 14%
%Inh [10]: 6%
%Inh [11]: 15%
%Inh [12]: 44%
%Inh [13]: 0%
%Inh [14]: 0%
%Inh [15]: 37%
%Inh [16]: 0%
%Inh [17]: 0%
%Inh [18]: 24%
%Inh [19]: 48%
%Inh [20]: 0%

CCn1c(-c2ccccc2)nc2cnccc21 [SB-733416]
%Inh [1]: 10%
%Inh [2]: 0%
%Inh [3]: 24%
%Inh [4]: 10%
%Inh [5]: 29%
%Inh [6]: 7%
%Inh [7]: 5%
%Inh [8]: 7%
%Inh [9]: 15%
%Inh [10]: 26%
%Inh [11]: 16%
%Inh [12]: 0%
%Inh [13]: 0%
%Inh [14]: 0%
%Inh [15]: 0%
%Inh [16]: 0%
%Inh [17]: 18%
%Inh [18]: 0%
%Inh [19]: 0%
%Inh [20]: 37%

CC(C)c1ccc(O)cc1Nc1ccnc2ccc(C(F)(F)F)cc12 [GW482059]
%Inh [1]: 0%
%Inh [2]: 0%
%Inh [3]: 19%
%Inh [4]: 0%
%Inh [5]: 20%
%Inh [6]: 0%
%Inh [7]: 3%
%Inh [8]: 9%
%Inh [9]: 0%
%Inh [10]: 13%
%Inh [11]: 0%
%Inh [12]: 0%
%Inh [13]: 10%
%Inh [14]: 0%
%Inh [15]: 0%
%Inh [16]: 0%
%Inh [17]: 0%
%Inh [18]: 0%
%Inh [19]: 0%
%Inh [20]: 0%

Cc1c(Cn2c(C)c(C)n3c(=O)cc(N4CCOCC4)nc23)cccc1C(F)(F)F [GSK2328680]
%Inh [1]: 17%
%Inh [2]: 0%
%Inh [3]: 1%
%Inh [4]: 0%
%Inh [5]: 0%
%Inh [6]: 4%
%Inh [7]: 7%
%Inh [8]: 0%
%Inh [9]: 0%
%Inh [10]: 2%
%Inh [11]: 14%
%Inh [12]: 0%
%Inh [13]: 0%
%Inh [14]: 16%
%Inh [15]: 4%
%Inh [16]: 0%
%Inh [17]: 0%
%Inh [18]: 8%
%Inh [19]: 0%
%Inh [20]: 0%

COc1ccc(Nc2nccc(N3CCC(NC(=O)C(C)c4ccc(Cl)cc4)C3)n2)cc1 (centres unmarked) [GSK1379735]
%Inh [1]: 25%
%Inh [2]: 9%
%Inh [3]: 14%
%Inh [4]: 0%
%Inh [5]: 11%
%Inh [6]: 18%
%Inh [7]: 17%
%Inh [8]: 13%
%Inh [9]: 0%
%Inh [10]: 9%
%Inh [11]: 7%
%Inh [12]: 18%
%Inh [13]: 11%
%Inh [14]: 9%
%Inh [15]: 0%
%Inh [16]: 0%
%Inh [17]: 0%
%Inh [18]: 0%
%Inh [19]: 0%
%Inh [20]: 0%

COc1ccc(Nc2nccc(N3CCC(NC(=O)C(C)c4ccc(Cl)cc4)CC3)n2)cc1 (centres unmarked) [GSK1379812]
%Inh [1]: 7%
%Inh [2]: 5%
%Inh [3]: 0%
%Inh [4]: 0%
%Inh [5]: 0%
%Inh [6]: 0%
%Inh [7]: 9%
%Inh [8]: 34%
%Inh [9]: 71%
%Inh [10]: 1%
%Inh [11]: 0%
%Inh [12]: 100%
%Inh [13]: 19%
%Inh [14]: 19%
%Inh [15]: 0%
%Inh [16]: 0%
%Inh [17]: 4%
%Inh [18]: 2%
%Inh [19]: 0%
%Inh [20]: 0%

Fc1ccc(-c2nc3n(c2-c2ccncc2)CCS3)cc1 [GI98581]
%Inh [1]: 12%
%Inh [2]: 0%
%Inh [3]: 0%
%Inh [4]: 10%
%Inh [5]: 19%
%Inh [6]: 4%
%Inh [7]: 11%
%Inh [8]: 9%
%Inh [9]: 15%
%Inh [10]: 19%
%Inh [11]: 2%
%Inh [12]: 7%
%Inh [13]: 0%
%Inh [14]: 3%
%Inh [15]: 8%
%Inh [16]: 10%
%Inh [17]: 25%
%Inh [18]: 5%
%Inh [19]: 0%
%Inh [20]: 0%
